In the library only some 2.9% were active in any assay of this set; here they are far more common.
H9c2 TAG inh: triacylglycerol accumulation inhibition; H9c2 cells, Nile Red lipid (TAG) fluorescence; cells loaded with 200 µM oleic acid; inhibition, % at 12.5 µM; 230,000 compounds, 0.66% hits; AID 651582;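 active = pattern-corrected inhibition of lipid staining of at least 50% with the nuclear-stain viability signal not falling by more than 50%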;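 also: 0% = DMSO wells and 100% = triacsin C control wells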
PfGluPho inh: PfG6PD (Plasmodium falciparum) enzyme inhibition; PfGluPho enzyme, NADPH resazurin-diaphorase fluorescence; inhibition, % at 20 µM; 350,000 compounds, 0.78% hits;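 active = inhibition reaching at least a set limit at 20 µM in the primary screen, cut at about 59% in these data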;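 also: 0% = DMSO wells with substrate and 100% = DMSO wells lacking glucose-6-phosphate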
H9c2 protect: modulators protecting cardiomyocytes from myocardial damage. H9c2 cardiomyocytes, H2O2 injury protection, ATPLite, 2 h. 360,000 compounds, 0.63% hits. protection from H2O2 cell death, % at 20 µM;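 active = compounds giving at least 50% protection of heart cells from peroxide-induced death in the single-dose screen, raw or plate-pattern-corrected value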;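 also: 0% = DMSO wells with peroxide and 100% = DMSO wells without peroxide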
APOBEC3A inh: human APOBEC3A DNA deaminase inhibition; P31941; AID 493011; recombinant A3A, FAM/TAMRA ssDNA deamination fluorescence; inhibition, % at 20 µM; 330,000 compounds, 0.41% hits;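 active = at least 40% inhibition at 20 µM here, with at most 30% in a related deaminase screen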;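 also: plate controls were A3A with DMSO for no effect and wells lacking A3A enzyme for full effect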
Target sequence (P31941 whole entry, looked up): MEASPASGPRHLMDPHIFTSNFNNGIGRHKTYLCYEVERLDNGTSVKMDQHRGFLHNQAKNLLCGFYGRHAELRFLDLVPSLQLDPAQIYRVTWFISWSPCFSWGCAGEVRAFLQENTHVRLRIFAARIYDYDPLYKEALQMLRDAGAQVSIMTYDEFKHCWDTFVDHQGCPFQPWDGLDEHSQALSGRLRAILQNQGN
APOBEC3G inh: blocks human APOBEC3G single-stranded DNA deamination; inhibition, % at 20 µM; 330,000 compounds, 0.28% hits; AID 493012; Q9HC16; recombinant A3G, ssDNA deamination FAM/TAMRA fluorescence;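 active = inhibition of at least 40% at 20 µM, with no more than 30% in the related APOBEC3A deaminase screen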;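 also: plate controls were DMSO wells with A3G for no effect and wells lacking A3G enzyme for full effect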
Target sequence (Q9HC16 whole entry, looked up): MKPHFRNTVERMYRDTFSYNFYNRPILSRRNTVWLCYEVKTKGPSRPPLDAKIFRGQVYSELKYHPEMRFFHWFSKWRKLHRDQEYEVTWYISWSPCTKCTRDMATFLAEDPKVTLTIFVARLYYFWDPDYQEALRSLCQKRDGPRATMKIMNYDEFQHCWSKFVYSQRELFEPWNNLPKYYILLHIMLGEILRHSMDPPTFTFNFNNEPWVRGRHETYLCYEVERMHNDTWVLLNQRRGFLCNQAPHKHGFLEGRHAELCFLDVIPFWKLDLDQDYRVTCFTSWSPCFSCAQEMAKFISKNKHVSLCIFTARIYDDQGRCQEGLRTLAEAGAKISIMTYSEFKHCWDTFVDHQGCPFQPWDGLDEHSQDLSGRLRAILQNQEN
NadD inh: blocks S. aureus nicotinate mononucleotide adenylyltransferase; 360,000 compounds, 0.78% hits; inhibition, % at 20 µM; purified NadD enzyme, colorimetric absorbance read-out; in the data active = inhibition above about 26%
TAG conf: confirmation of triacylglycerol accumulation inhibitors. shares compounds with H9c2 TAG inh. H9c2 lipid accumulation, Nile Red fluorescence; cells loaded with 200 µM oleic acid. inhibition, % at 12.5 µM. 990 compounds, 71% hits;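 active = mean inhibition across replicates of 40% or more; inactive = mean inhibition below 40%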;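 also: plate controls were DMSO only wells for no effect and Triacsin C treated wells for full effect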
Active calls of the source: *; · = not tested or not shown; ! = not active in a repeat.

SMILES	H9c2 TAG inh	PfGluPho inh	H9c2 protect	APOBEC3A inh	APOBEC3G inh	NadD inh	TAG conf
Cc1ccc2c(C)nc(Nc3nc(CSc4nnc(C)s4)cc(=O)[nH]3)nc2c1	·	22	24	7	7	-1	·
CCCc1cc(N2CCCC2)n2nc(C)c(-c3ccccc3)c2n1	66*	-10	-14	-2	-2	7	41*
CCCCCC(/C=N/Nc1ccc(S(=O)(=O)N2CCOCC2)cc1[N+](=O)[O-])=C\c1ccccc1	59*	5	-7	-1	-4	3	63*
Nc1c(Cl)cc(-c2csc(N3CCCC3c3nc4cc(Cl)c(Cl)cc4n3CCCO)n2)cc1Cl (stereo unspecified)	71*	7	-2	2	26	14	79*
COc1ccccc1NC(=O)N1CCC(c2nc3cc(C)c(C)cc3[nH]2)CC1	51*	-12	-3	-4	-7	5	45*
Nc1c(C(=O)Nc2ccccc2)c2nc3ccccc3nc2n1CCCN1CCOCC1	83*	26	11	-3	-10	-14	86*
CCN(CC(=O)Nc1cccc(OC)c1)C(=O)c1ccco1	·	9	2	-2	-8	-5	·
CCCSc1ccc2nc(NC(=O)OC)[nH]c2c1	58*	-10	-17	-3	-8	0	60*
CCCCc1ccc(N=N/C(C(=O)Nc2cc(OC)c(NC(C)=O)cc2OC)=C(/C)O)cc1	55*	-4	-3	0	-3	-5	68*
S=c1[nH]nc(-c2cccs2)n1/N=C/c1cn(-c2ccccc2)nc1-c1cccs1	29	-10	-10	0	-4	28	·
COc1ccc(-n2nc(C(=O)Nc3ccc4c(c3)OCO4)c3c4ccccc4n(C)c3c2=O)cc1	66*	-4	2	-1	-2	11	44*
Cc1cc(NC(=O)Cc2ccccc2)nc2c1c(=O)oc1ccccc12	-49	15	-1	-2	-12	2	·
Nn1c(-c2ccco2)n[nH]c1=S	·	14	-4	-3	15	0	·
CCC(=O)Nc1ccc(-c2nnc(-c3ccccc3)o2)cc1	52*	7	-11	-3	-1	3	43*
Cc1cc(C)cc(C(O)c2ncc(-c3ccccc3F)[nH]2)c1 (stereo unspecified)	14	·	-11	·	·	-3	·
CC(C)CN(C#N)c1nc(N2CCOCC2)nc(N2CCOCC2)n1	62*	-19	4	-2	-3	-4	45*
COc1cc(/C=C2\CCC(C)C3=C(c4cc(OC)c(OC)c(OC)c4)C(C#N)=C(N)OC32)cc(OC)c1OC (stereo unspecified)	0	35	-5	·	·	8	·
OCCCn1c(C2CCCN2c2nc(-c3ccc(Cl)cc3)cs2)nc2cc(Cl)c(Cl)cc21 (stereo unspecified)	39	11	-3	0	3	29	·
COCCN1C(=O)/C(=C2/C(=O)N(CC(=O)Nc3ccccc3Cl)c3ccccc32)SC1=S	-9	-13	3	1	1	22	·
COc1ccc(C(=O)NCc2nnc(SCC(=O)Nc3cc(Cl)ccc3OC)o2)cc1	·	-9	2	-6	-3	-2	·
COc1ccc(CNC(=O)C2CCN(S(=O)(=O)N3CCCCC3)CC2)c(OC)c1	·	-6	-5	-3	-7	-5	·
Cc1ccccc1NC(=O)c1c(Cl)nc(C)c(Cl)c1C	·	11	-1	-2	3	-4	·
CCN1C(=O)[C@H]2[C@@H](c3ccc(-c4cccc(Cl)c4)cc3)N[C@@](Cc3ccccc3)(C(=O)OC)[C@H]2C1=O	51*	18	0	-1	0	11	60*
Cc1[nH]c2ccccc2c1C(c1ccccn1)N1CCC(C)CC1 (stereo unspecified)	51*	-4	14	0	1	-1	55*
CC(=O)N1CCN(C(=S)c2cccc([N+](=O)[O-])c2)CC1	·	5	7	-6	-9	-1	·
SMILES	H9c2 TAG inh	PfGluPho inh	H9c2 protect	APOBEC3A inh	APOBEC3G inh	NadD inh	TAG conf
O=C1CC(NS(=O)(=O)c2cccs2)CN1c1cccc(F)c1 (stereo unspecified)	-7	12	6	1	-8	-9	·
Cc1ccc(S(=O)(=O)N2CCCC2)cc1C(=O)NCC(C)(C)N1CCOCC1	-3	-20	2	-3	-13	0	·
COc1cc([C@@H]2c3cc4c(cc3[C@H](O)[C@H]3COC(=O)[C@H]23)OCO4)cc(OC)c1OC	50*	-2	6	-2	-5	3	49*
Cc1ccc(NC2=C(Cl)C(=O)c3ccccc3C2=O)cc1	·	-35	-12	·	·	-1	·
Cn1cc(CN2CCC(C(=O)NC(c3ccc(F)cc3)c3ccc4ccccc4n3)CC2)c2ccccc21 (stereo unspecified)	103*	·	-29	·	·	10	98*
COc1ccc(-n2ccnc2SCC(=O)NC2CCCC2)c(OC)c1	71*	-10	-8	-1	-4	0	17
COc1cc(C)c2sc3ccccc3c(=O)c2c1NCCN(C)C	70*	11	-7	·	·	0	64*
COc1ccc(CNC(=O)Nc2nc(C(N)Cc3ccc(C(F)(F)F)cc3)cs2)cc1 (stereo unspecified)	61*	·	-11	·	·	9	35
CC(=O)Nc1ccc(S(=O)(=O)N2CCC(C(N)=O)(N3CCCCC3)CC2)cc1	·	-5	-6	-4	-7	-4	·
O=C(CCc1nnc(-c2ccc3c(c2)OCO3)o1)NC(c1cccnc1)C(F)(F)F (stereo unspecified)	1	-14	-2	-2	-7	-4	·
O=C(C/C=N\OCc1ccc([N+](=O)[O-])cc1)Nc1ccc(Br)cc1	-36	23	-8	0	-5	-11	·
O=C(N/N=C/c1cn(-c2ccccc2)nc1-c1cc2ccccc2o1)c1c[nH]c2ccccc12	59*	0	20	-2	-5	16	60*
COc1ccc2[nH]c3c(c2c1)CCN1C(=O)C(CC(=O)NCC24CC5CC(CC(C5)C2)C4)C[C@H](C(=O)N2CCOCC2)[C@@]31C (stereo partly specified)	18	8	-2	0	1	1	·
Oc1cc(-c2ccncc2)cc2cccnc12	82	9	-1	1	-8	8	·
CC(C)C(C)(C#N)NC(=O)CSc1nc2scc(-c3ccco3)c2c(=O)n1-c1ccccc1 (stereo unspecified)	70*	16	16	-3	-4	20	44*
CN(C)c1cccc2c1c(NC(=O)Nc1ccc(F)cc1F)nn2C	14	34	3	-3	-5	-2	·
CCOC(=O)[C@H]1[C@H]2COc3ccc(C)cc3[C@@H]2N2C(=O)c3cc(Br)ccc3NC(=O)[C@@]12C	67*	15	20	0	0	3	77*
Cc1ccc(F)cc1C(=O)N1CCCC(C)(C(=O)NS(=O)(=O)C2CC2)C1 (stereo unspecified)	-9	·	2	·	·	-2	·
Cc1ccc2cc3cc(C(=O)NCCCN4CCCCCC4)oc3nc2c1	51*	26	2	5	-3	12	29
